Results from PubChem BioAssay (Tox21).
Inconclusive results are not listed. The source made the active and inactive calls. Unless noted, calls come from the whole dose curve; as a rule, active = well fitted curve in the direction sought with a large enough effect in the repeat runs; inconclusive = weak or mixed curves; inactive = no such curve, though single readings can be large; an effect the other way counts as inactive or inconclusive.

Experiments:
[1] = qHTS assay to identify aromatase inhibitors - cell viability counter screen (AID 743084);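 note: cells stimulated with testosterone during compound exposure; nearly all actives have a fitted effect of over 55% in size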
[2] = qHTS assay to identify small molecule that activate the aryl hydrocarbon receptor (AhR) signaling pathway - cell viability counter screen (AID 743086);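 note: HepG2 liver cells carrying the AhR DRE luciferase reporter; series mostly up to about 70 µM; nearly all actives have a fitted effect of over 45% in size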
Outline: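 Cytotoxicity counter screen: CellTiter-Fluor signal (30 min, 37 C) in 4000 HepG2 cells/well carrying the DRE-luciferase reporter, following 24 h compound exposure at 37 C.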

[3] = molecular target: Peroxisome proliferator-activated receptor gamma (Homo sapiens) (UniProt P37231); assay: qHTS assay to identify small molecule agonists of the peroxisome proliferator-activated receptor gamma (PPARg) signaling pathway (AID 743094; active = well fitted activation curve with a large enough effect in the signal ratio in the repeat runs, not every such curve was filed as active; the % refers to the signal ratio)
Sequence of Peroxisome proliferator-activated receptor gamma (Homo sapiens) (P37231 whole entry, looked up): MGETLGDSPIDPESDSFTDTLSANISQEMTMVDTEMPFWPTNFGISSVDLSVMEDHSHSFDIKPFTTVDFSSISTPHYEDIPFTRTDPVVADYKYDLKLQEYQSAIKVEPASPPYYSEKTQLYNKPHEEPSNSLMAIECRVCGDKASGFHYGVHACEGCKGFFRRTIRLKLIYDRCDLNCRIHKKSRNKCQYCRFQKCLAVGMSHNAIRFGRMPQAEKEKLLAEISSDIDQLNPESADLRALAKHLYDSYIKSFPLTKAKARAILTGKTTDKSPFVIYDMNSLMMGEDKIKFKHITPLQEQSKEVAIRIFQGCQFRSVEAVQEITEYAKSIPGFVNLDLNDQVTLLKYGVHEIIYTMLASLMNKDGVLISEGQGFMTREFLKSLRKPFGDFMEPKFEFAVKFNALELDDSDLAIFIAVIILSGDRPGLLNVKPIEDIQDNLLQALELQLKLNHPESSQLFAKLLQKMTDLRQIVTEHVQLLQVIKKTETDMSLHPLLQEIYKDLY
Outline: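 HEK293H PPARg-bla cells, 5 h settle at 37C/5% CO2; compound (DMSO) 17 h, 37C; B/G FRET substrate 1 h RT; fluorescence intensity read-out. qHTS format.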

[4] = molecular target: Peroxisome proliferator-activated receptor gamma (Homo sapiens) (UniProt P37231); assay: qHTS assay to identify small molecule antagonists of the peroxisome proliferator-activated receptor gamma (PPARg) signaling pathway (AID 743191; calls by dose curve; note: series mostly up to about 63 µM; nearly all actives have a fitted effect of over 30% in size)
Outline: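 Beta-lactamase reporter under UAS control in HEK293H PPARg-bla cells; compound treatment 17 h at 37C. Read-out: fluorescence intensity after 1 h room-temperature incubation with LiveBLAzer B/G FRET substrate.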

[5] = qHTS assay to identify small molecule antagonists of the peroxisome proliferator-activated receptor gamma (PPARg) signaling pathway - cell viability counter screen (AID 743194); note: nearly all actives have a fitted effect of over 55% in size
Outline: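 Viability was measured as CellTiter-Glo luminescence in GeneBLAzer PPARg UAS-bla HEK293H cells. These cells had been exposed 17 h at 37 C to compounds together with rosiglitazone at 50 nM final, with the beta-lactamase readout taken in the same wells.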

[6] = qHTS assay for small molecule agonists of the antioxidant response element (ARE) signaling pathway (AID 743202; active = well fitted activation curve with a large enough effect in the signal ratio in the repeat runs, not every such curve was filed as active; the % refers to the signal ratio)
Outline: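 After 16 hours of compound treatment at 37 C, HepG2 cells with a stably integrated ARE-driven beta-lactamase reporter were loaded 2 hours at room temperature with LiveBLAzer B/G FRET substrate and fluorescence intensity measured.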

[7] = qHTS assay for small molecule agonists of the antioxidant response element (ARE) signaling pathway - cell viability counter screen (AID 743203; calls by dose curve; note: nearly all actives have a fitted effect of over 55% in size)
Outline: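 Luminescence read-out (CellTiter-Glo, 30 min at room temperature) measured cell viability in the same wells as the ARE beta-lactamase reporter. HepG2 ARE-bla cells were treated with compounds for 16 hrs at 37C/5% CO2.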

[8] = qHTS assay for small molecule activators of the heat shock response signaling pathway - cell viability counter screen (AID 743209); note: nearly all actives have a fitted effect of over 50% in size
Outline: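 HSE-bla HeLa; 1500 cells/well; overnight 37 C, 5% CO2; compound 5 h 37 C; LiveBLAzer B/G substrate 2.5 h RT; CellTiter-Glo 30 min RT; luminescence.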

[9] = qHTS assay for small molecule activators of the heat shock response signaling pathway (AID 743210; active = well fitted activation curve with a large enough effect in the signal ratio in the repeat runs, with a control signal flat, not every such curve was filed as active; the % refers to the signal ratio; note: series mostly up to about 63 µM)
Outline: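 Compound exposure lasted 5 h at 37 C in HeLa cells carrying a heat-shock-element-driven beta-lactamase reporter. Read-out: fluorescence intensity after 2.5 h room-temperature loading with LiveBLAzer B/G FRET substrate.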

[10] = qHTS assay to identify small molecule agonists of the peroxisome proliferator-activated receptor delta (PPARd) signaling pathway - cell viability counter screen (AID 743211); note: nearly all actives have a fitted effect of over 55% in size
Outline: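 Tox21 library compounds, delivered in DMSO, were incubated 17 h with PPARd-bla HEK293H cells; cytotoxicity was taken from CellTiter-Glo luminescence read 30 min after reagent addition.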

[11] = molecular target: Peroxisome proliferator-activated receptor delta (Homo sapiens) (UniProt Q03181); assay: qHTS assay to identify small molecule agonists of the peroxisome proliferator-activated receptor delta (PPARd) signaling pathway (AID 743212; calls by dose curve)
Sequence of Peroxisome proliferator-activated receptor delta (Homo sapiens) (Q03181 whole entry, looked up): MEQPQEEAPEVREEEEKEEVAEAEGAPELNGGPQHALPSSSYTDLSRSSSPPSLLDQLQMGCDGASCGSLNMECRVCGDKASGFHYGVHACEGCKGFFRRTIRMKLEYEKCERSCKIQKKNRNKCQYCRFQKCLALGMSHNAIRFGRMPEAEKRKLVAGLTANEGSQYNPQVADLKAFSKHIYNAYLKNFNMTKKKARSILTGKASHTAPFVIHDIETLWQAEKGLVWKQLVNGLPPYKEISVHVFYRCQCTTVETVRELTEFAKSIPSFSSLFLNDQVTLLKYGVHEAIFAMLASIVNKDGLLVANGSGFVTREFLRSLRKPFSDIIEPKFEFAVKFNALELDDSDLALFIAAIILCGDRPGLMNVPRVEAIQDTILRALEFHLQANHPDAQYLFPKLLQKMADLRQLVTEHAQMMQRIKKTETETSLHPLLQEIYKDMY
Outline: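 Beta-lactamase reporter readout: a ratiometric FRET signal from the LiveBLAzer substrate after 2 h at room temperature. Compound exposure at 37 °C in PPARδ-bla HEK293H cells driven by an upstream activator sequence.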

[12] = qHTS assay to identify small molecule antagonists of the peroxisome proliferator-activated receptor delta (PPARd) signaling pathway - cell viability counter screen (AID 743213); note: nearly all actives have a fitted effect of over 50% in size
Outline: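 Same-well viability: cells pre-incubated 5 h, dosed with compound plus 300 nM L165041, kept 17 h at 37 C, FRET substrate 2 h RT, then CellTiter-Glo 30 min RT and luminescence.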

[13] = molecular target: Peroxisome proliferator-activated receptor delta (Homo sapiens) (UniProt Q03181); assay: qHTS assay to identify small molecule antagonists of the peroxisome proliferator-activated receptor delta (PPARd) signaling pathway (AID 743215; active = well fitted inhibition curve with a large enough effect in the signal ratio in the repeat runs, not every such curve was filed as active; the % refers to the signal ratio;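 note: cells stimulated with agonist L165041 at 300 nM final during compound exposure; series mostly up to about 62 µM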)
Outline: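 HEK293H GeneBLAzer PPARd UAS-bla reporter cells; cpd + L165041 300 nM final, 17 h 37 C; LiveBLAzer B/G FRET substrate 2 h RT; fluorescence intensity read-out. Antagonist mode.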

[14] = qHTS assay to identify small molecule agonists of the farnesoid-X-receptor (FXR) signaling pathway - cell viability counter screen (AID 743218); note: nearly all actives have a fitted effect of over 45% in size
Outline: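 Luminescence from CellTiter-Glo, read after 30 min at RT, reports viability of GeneBLAzer FXR-UAS-bla HEK 293T cells treated 16 h with compounds in the wells used for the beta-lactamase reporter.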

[15] = qHTS assay to identify small molecule antagonists of the farnesoid-X-receptor (FXR) signaling pathway - cell viability counter screen (AID 743221; active = well fitted cell-killing curve with a large enough effect in the repeat runs, not every such curve was filed as active; note: nearly all actives have a fitted effect of over 50% in size)
Outline: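 Cytotoxicity is taken from ATP luminescence (CellTiter-Glo, 30 min, room temperature) in FXR-bla HEK 293T cells previously incubated 16 h at 37 C with compound and chenodeoxycholic acid at 50 uM final.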

[16] = molecular target: Vitamin D3 receptor (Homo sapiens) (UniProt P11473); assay: qHTS assay to identify small molecule agonists of the vitamin D receptor (VDR) signaling pathway (AID 743222; calls by dose curve)
Sequence of Vitamin D3 receptor (Homo sapiens) (P11473 whole entry, looked up): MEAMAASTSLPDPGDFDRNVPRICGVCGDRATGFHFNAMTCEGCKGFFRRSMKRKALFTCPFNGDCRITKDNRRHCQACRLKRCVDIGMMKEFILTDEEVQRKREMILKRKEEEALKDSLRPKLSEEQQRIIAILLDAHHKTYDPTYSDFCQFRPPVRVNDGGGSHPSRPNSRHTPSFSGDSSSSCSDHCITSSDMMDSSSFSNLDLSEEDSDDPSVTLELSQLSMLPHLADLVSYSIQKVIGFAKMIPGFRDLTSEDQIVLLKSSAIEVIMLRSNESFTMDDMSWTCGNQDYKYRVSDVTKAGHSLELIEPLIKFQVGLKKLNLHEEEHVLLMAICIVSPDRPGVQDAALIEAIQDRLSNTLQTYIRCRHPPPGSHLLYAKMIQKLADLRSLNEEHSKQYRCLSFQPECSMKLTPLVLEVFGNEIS
Outline: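 Beta-lactamase reporter readout (LiveBLAzer B/G FRET, 2 h RT) in VDR-bla cells after 16 h compound treatment at 37C, 5% CO2; cells pre-incubated 4 h before pin transfer of DMSO solutions.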

[17] = molecular target: Vitamin D3 receptor (Homo sapiens) (UniProt P11473); assay: qHTS assay to identify small molecule antagonists of the vitamin D receptor (VDR) signaling pathway (AID 743223; active = well fitted inhibition curve with a large enough effect in the signal ratio in the repeat runs, not every such curve was filed as active; the % refers to the signal ratio)
Outline: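 Quantitative HTS in VDR-bla reporter cells stimulated with 1alpha,25-dihydroxyvitamin D3, 3 nM final. Compound exposure 16 h, 37C, 5% CO2. Read-out: beta-lactamase FRET substrate fluorescence, 2 h RT.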

[18] = molecular target: Aryl hydrocarbon receptor (Homo sapiens) (UniProt P35869); assay: qHTS assay to identify small molecule that activate the aryl hydrocarbon receptor (AhR) signaling pathway (AID 743085);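 note: HG2L7.5c1 human HepG2 liver cells with stably integrated DRE-driven firefly reporter; series mostly up to about 70 µM; nearly all actives have a fitted effect of over 15% in size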
Sequence of Aryl hydrocarbon receptor (Homo sapiens) (P35869 whole entry, looked up): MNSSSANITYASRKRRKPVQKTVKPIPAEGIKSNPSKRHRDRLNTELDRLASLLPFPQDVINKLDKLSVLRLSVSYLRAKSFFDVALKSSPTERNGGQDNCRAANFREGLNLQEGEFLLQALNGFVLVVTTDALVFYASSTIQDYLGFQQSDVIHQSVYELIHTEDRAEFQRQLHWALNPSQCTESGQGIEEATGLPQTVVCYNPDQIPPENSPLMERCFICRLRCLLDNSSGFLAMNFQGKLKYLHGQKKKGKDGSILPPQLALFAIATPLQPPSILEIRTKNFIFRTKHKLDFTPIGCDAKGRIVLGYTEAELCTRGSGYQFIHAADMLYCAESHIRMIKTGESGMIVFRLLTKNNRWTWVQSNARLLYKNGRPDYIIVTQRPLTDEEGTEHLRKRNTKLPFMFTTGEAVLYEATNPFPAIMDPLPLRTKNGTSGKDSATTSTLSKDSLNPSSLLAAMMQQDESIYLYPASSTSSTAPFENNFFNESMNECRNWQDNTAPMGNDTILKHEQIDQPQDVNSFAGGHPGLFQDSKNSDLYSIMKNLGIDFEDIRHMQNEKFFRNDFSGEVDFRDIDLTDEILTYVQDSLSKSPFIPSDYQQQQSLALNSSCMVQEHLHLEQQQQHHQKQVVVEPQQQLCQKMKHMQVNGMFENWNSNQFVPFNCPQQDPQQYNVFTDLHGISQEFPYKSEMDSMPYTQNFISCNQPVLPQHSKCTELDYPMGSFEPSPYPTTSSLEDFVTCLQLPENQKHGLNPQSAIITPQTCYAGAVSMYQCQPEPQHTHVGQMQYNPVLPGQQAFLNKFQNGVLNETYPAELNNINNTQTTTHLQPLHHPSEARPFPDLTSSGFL
Outline: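 A multiplexed format paired cell viability (CellTiter-Fluor fluorescence) with AhR-dependent luciferase output (ONE-Glo luminescence) in the same wells of HepG2 DRE-luc cells after 24 h compound exposure at 37C.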

[19] = molecular target: Bile acid receptor (Homo sapiens) (UniProt Q96RI1); assay: qHTS assay to identify small molecule antagonists of the farnesoid-X-receptor (FXR) signaling pathway (AID 743217; active = well fitted inhibition curve with a large enough effect in the signal ratio in the repeat runs, not every such curve was filed as active; the % refers to the signal ratio)
Sequence of Bile acid receptor (Homo sapiens) (Q96RI1 whole entry, looked up): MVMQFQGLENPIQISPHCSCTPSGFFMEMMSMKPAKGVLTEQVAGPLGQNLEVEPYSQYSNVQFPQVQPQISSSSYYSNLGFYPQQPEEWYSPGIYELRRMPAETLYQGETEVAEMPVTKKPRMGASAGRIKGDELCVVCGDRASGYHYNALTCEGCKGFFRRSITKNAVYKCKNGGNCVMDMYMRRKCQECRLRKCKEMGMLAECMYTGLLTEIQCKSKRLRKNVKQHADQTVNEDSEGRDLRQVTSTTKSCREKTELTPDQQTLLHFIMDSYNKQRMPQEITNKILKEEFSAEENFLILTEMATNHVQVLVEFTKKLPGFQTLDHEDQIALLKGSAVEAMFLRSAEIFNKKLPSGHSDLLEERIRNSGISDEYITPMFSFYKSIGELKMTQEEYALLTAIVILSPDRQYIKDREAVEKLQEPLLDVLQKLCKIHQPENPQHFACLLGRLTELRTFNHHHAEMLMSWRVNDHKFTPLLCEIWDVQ
Outline: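 Read-out: beta-lactamase FRET fluorescence (LiveBLAzer B/G substrate, 2 h, room temperature) in GeneBLAzer FXR-UAS-bla HEK 293T cells. Compounds were co-dosed with 50 uM chenodeoxycholic acid (final) and incubated 16 h at 37 °C.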
% is set by controls: 0 for no effect and ±100 for the full control effect.

C[C@@H]1NC(=O)[C@@H](N)CNC(=O)[C@H](C2CCNC(N)=N2)NC(=O)/C(=C/NC(N)=O)NC(=O)[C@H](CNC(=O)C[C@@H](N)CCCN)NC1=O (stereo partly specified)
inactive: outcome [1] | outcome [2] | outcome [3] | ratio activity, negative = inhibition [4] 0.698% [at 0.55 µM] | activity change, negative = cytotoxicity [5] 14.8% [at 0.55 µM] | activation [6] 11.7% [at 0.756 µM] | viability change, negative = cytotoxic [7] 6.23% [at 0.756 µM] | activity change, negative = cytotoxicity [8] -24.2% [at 0.55 µM] | activation [9] -0.65% [at 0.55 µM] | activity change, negative = cytotoxicity [10] 14.7% [at 0.55 µM] | activation [11] 1.73% [at 0.55 µM] | viability change, negative = cytotoxic [12] 5.77% [at 0.575 µM] | ratio activity, negative = inhibition [13] 1.43% [at 0.575 µM] | viability change, negative = cytotoxic [14] -0.66% [at 0.55 µM] | activity change, negative = cytotoxicity [15] 2.18% [at 0.55 µM] | activation [16] 3.13% [at 0.554 µM] | activity change, negative = inhibition [17] 8.64% [at 0.628 µM]

C=CCN(CC=C)CC=C
inactive: outcome [1] | Potency [18] | outcome [3] | outcome [5] | outcome [7] | Potency [8] | outcome [9] | outcome [12] | outcome [14] | outcome [15] | outcome [16]

CC(C)OCCO
inactive: outcome [1] | Potency [18] | outcome [3] | outcome [4] | outcome [5] | outcome [7] | Potency [8] | outcome [9] | outcome [14] | outcome [15] | outcome [16] | outcome [17]

CC/C=C\CCOC(=O)c1ccccc1
inactive: outcome [1] | Potency [18] | outcome [4] | outcome [5] | Potency [6] | outcome [7] | Potency [8] | outcome [9] | outcome [10] | outcome [11] | outcome [12] | outcome [13] | outcome [19] | outcome [14] | outcome [15] | outcome [17]

CCNC(=O)C(C)OC(=O)Nc1ccccc1 (stereo unspecified)
inactive: outcome [1] | outcome [2] | outcome [4] | outcome [5] | Potency [6] | outcome [7] | Potency [8] | outcome [9] | outcome [10] | outcome [12] | outcome [14] | outcome [15] | outcome [16] | outcome [17]

CCCCCCCCCCCCCC(=O)OCC
inactive: outcome [1] | outcome [2] | outcome [3] | outcome [5] | outcome [7] | Potency [8] | outcome [9] | outcome [10] | outcome [12] | outcome [15] | outcome [16] | outcome [17]

CC(=O)Nc1ccc(S(=O)(=O)Nc2cc(C)on2)cc1
inactive: outcome [1] | Potency [18] | outcome [3] | outcome [5] | outcome [7] | Potency [8] | outcome [9] | outcome [10] | outcome [11] | outcome [12] | outcome [14] | outcome [15] | outcome [16] | outcome [17]

CCOC(=O)c1ccc(N(C)C)cc1
inactive: outcome [1] | outcome [2] | outcome [3] | outcome [5] | outcome [7] | Potency [8] | outcome [10] | outcome [11] | outcome [12] | outcome [13] | outcome [14] | outcome [15] | outcome [16] | outcome [17]

Cc1cc(C)c(C)c(C)c1
inactive: outcome [1] | Potency [18] | outcome [3] | outcome [5] | Potency [6] | outcome [7] | Potency [8] | outcome [10] | outcome [11] | outcome [12] | outcome [13] | outcome [19] | outcome [14] | outcome [15] | outcome [16] | outcome [17]
